Measured values published in the supplement of paper PMC11732987, “Enantioselective OTUD7B fragment discovery through chemoproteomics screening and high-throughput optimisation” (Communications Chemistry, 2025).

Assays:
Experiment in all cases: log2 ratio of Biotin-Ahx-Ub-VS probe labelling (fragment/DMSO); higher = less target engagement (more negative = stronger competition), active = hit call of the paper (q ≤ 0.05, log2 ratio ≤ -1)
Settings in all cases: compound concentration: 200 uM; treatment time: 3 h
[1] = molecular target: USP34 (UniProt Q70CQ2)
In short: (§1)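 Global-median-normalised Spectronaut label-free quantities were compared by unpaired t-test, and values are average log2 ratios of fragment over vehicle. Only proteins with ≥2 unique peptides were used. HEK293T lysate (495 µg per sample) was treated in triplicate with fragment at 200 µM or vehicle for 3 h and then with Biotin-Ahx-Ub-VS at 0.5 µM final for 1 h. Labelled DUBs were then NeutrAvidin-enriched, digested with LysC and trypsin, and run by diaPASEF LC-MS/MS.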

[2] = molecular target: T1, USP36 (UniProt Q9P275)
T1 sequence (whole entry): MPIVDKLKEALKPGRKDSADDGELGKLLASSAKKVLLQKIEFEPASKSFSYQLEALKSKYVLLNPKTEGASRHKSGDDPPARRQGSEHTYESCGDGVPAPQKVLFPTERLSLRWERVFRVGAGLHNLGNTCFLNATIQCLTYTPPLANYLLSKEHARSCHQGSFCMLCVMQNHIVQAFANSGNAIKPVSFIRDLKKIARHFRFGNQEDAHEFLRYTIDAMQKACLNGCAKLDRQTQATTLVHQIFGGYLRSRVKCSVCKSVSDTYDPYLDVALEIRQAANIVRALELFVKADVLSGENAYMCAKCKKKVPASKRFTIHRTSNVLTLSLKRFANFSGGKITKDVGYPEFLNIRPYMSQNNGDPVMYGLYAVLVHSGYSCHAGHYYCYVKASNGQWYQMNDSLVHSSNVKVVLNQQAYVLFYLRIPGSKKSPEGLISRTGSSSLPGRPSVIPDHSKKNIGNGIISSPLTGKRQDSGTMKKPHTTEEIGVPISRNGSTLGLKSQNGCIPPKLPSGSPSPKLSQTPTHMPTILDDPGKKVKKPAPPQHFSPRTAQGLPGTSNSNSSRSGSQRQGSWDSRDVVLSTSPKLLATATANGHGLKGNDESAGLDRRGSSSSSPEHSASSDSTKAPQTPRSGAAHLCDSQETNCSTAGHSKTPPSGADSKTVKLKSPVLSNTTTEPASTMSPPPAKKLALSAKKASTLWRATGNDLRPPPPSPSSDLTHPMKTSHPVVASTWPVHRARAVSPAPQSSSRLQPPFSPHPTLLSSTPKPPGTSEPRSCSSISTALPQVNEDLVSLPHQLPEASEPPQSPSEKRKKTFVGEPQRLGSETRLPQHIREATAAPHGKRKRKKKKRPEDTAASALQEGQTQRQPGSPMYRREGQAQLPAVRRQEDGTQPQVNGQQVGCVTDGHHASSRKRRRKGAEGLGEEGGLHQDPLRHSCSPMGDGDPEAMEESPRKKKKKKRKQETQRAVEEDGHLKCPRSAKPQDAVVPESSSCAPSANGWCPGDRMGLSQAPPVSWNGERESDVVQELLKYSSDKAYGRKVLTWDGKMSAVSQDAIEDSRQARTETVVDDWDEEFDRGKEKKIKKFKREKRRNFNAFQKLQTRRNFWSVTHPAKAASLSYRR
In short: as §1

[3] = molecular target: T2, USP38 (UniProt Q8NB14)
T2 sequence (whole entry): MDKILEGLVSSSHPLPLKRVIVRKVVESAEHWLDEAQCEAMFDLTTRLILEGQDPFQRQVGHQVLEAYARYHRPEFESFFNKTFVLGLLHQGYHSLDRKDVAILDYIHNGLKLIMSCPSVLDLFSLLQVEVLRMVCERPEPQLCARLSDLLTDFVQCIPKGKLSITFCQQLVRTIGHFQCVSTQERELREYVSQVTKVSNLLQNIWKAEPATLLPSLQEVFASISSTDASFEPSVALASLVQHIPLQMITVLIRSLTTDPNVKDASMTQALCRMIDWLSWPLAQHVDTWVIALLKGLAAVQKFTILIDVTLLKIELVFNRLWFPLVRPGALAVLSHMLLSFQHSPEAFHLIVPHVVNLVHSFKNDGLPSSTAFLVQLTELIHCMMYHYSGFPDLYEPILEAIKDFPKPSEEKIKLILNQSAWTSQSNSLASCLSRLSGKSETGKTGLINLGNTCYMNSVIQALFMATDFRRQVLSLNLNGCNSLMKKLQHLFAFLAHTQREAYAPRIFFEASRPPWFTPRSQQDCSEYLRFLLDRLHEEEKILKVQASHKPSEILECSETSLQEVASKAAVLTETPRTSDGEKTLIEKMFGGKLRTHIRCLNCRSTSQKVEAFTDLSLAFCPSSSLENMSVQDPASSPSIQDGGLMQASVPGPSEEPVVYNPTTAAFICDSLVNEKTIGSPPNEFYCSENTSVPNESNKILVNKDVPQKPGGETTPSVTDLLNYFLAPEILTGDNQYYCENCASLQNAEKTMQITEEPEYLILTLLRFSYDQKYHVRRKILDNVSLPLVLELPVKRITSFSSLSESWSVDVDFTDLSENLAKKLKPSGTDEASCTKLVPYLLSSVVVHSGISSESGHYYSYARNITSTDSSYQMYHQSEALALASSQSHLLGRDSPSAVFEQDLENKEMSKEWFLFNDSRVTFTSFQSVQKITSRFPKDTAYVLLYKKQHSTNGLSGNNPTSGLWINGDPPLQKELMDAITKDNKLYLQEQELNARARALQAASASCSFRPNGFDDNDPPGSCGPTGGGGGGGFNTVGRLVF
In short: as §1

[4] = molecular target: T3, USP39 (UniProt Q53GS9)
T3 sequence (whole entry): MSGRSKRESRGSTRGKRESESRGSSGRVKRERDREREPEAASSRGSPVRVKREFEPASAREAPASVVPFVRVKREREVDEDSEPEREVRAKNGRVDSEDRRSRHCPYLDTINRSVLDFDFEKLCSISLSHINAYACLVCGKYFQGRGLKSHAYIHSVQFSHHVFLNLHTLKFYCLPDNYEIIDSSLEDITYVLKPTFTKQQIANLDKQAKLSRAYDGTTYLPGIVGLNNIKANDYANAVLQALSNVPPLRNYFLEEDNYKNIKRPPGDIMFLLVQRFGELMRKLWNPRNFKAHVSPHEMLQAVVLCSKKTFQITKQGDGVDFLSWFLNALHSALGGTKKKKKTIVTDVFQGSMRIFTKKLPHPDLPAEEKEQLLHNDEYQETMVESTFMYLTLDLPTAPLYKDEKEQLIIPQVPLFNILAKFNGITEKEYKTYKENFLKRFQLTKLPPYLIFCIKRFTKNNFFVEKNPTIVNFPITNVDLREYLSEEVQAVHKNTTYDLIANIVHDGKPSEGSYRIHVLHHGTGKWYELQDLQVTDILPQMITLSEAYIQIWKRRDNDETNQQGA
In short: as §1

[5] = molecular target: T4, USP4 (UniProt Q13107)
T4 sequence (whole entry): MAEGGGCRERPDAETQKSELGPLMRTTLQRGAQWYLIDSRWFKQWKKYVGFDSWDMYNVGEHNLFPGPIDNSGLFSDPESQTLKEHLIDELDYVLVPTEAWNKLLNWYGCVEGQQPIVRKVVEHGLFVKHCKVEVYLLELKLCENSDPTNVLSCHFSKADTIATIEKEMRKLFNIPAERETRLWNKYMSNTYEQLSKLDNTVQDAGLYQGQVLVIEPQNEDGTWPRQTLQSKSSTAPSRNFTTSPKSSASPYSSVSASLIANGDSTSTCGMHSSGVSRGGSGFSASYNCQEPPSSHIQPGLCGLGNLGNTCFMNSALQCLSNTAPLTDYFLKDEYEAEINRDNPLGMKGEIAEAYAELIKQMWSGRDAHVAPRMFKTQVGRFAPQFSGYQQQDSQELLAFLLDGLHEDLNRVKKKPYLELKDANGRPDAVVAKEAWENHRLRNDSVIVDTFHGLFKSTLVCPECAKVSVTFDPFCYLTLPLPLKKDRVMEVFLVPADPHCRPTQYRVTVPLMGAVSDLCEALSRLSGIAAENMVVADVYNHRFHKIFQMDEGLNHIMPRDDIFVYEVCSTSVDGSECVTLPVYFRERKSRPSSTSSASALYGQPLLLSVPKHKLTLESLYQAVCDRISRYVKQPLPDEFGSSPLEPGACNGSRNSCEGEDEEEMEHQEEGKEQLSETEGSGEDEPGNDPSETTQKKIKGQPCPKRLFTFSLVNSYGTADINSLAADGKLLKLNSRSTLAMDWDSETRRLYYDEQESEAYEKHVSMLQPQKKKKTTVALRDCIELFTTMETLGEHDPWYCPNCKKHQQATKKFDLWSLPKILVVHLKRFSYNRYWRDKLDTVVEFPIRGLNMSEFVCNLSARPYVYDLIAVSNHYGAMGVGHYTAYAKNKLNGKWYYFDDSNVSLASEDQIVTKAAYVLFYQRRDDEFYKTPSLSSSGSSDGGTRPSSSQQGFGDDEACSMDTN
In short: as §1

Measured: log2 ratio of Biotin-Ahx-Ub-VS probe labelling

USP34, sequence (Q70CQ2 whole entry, the tested form may be a part): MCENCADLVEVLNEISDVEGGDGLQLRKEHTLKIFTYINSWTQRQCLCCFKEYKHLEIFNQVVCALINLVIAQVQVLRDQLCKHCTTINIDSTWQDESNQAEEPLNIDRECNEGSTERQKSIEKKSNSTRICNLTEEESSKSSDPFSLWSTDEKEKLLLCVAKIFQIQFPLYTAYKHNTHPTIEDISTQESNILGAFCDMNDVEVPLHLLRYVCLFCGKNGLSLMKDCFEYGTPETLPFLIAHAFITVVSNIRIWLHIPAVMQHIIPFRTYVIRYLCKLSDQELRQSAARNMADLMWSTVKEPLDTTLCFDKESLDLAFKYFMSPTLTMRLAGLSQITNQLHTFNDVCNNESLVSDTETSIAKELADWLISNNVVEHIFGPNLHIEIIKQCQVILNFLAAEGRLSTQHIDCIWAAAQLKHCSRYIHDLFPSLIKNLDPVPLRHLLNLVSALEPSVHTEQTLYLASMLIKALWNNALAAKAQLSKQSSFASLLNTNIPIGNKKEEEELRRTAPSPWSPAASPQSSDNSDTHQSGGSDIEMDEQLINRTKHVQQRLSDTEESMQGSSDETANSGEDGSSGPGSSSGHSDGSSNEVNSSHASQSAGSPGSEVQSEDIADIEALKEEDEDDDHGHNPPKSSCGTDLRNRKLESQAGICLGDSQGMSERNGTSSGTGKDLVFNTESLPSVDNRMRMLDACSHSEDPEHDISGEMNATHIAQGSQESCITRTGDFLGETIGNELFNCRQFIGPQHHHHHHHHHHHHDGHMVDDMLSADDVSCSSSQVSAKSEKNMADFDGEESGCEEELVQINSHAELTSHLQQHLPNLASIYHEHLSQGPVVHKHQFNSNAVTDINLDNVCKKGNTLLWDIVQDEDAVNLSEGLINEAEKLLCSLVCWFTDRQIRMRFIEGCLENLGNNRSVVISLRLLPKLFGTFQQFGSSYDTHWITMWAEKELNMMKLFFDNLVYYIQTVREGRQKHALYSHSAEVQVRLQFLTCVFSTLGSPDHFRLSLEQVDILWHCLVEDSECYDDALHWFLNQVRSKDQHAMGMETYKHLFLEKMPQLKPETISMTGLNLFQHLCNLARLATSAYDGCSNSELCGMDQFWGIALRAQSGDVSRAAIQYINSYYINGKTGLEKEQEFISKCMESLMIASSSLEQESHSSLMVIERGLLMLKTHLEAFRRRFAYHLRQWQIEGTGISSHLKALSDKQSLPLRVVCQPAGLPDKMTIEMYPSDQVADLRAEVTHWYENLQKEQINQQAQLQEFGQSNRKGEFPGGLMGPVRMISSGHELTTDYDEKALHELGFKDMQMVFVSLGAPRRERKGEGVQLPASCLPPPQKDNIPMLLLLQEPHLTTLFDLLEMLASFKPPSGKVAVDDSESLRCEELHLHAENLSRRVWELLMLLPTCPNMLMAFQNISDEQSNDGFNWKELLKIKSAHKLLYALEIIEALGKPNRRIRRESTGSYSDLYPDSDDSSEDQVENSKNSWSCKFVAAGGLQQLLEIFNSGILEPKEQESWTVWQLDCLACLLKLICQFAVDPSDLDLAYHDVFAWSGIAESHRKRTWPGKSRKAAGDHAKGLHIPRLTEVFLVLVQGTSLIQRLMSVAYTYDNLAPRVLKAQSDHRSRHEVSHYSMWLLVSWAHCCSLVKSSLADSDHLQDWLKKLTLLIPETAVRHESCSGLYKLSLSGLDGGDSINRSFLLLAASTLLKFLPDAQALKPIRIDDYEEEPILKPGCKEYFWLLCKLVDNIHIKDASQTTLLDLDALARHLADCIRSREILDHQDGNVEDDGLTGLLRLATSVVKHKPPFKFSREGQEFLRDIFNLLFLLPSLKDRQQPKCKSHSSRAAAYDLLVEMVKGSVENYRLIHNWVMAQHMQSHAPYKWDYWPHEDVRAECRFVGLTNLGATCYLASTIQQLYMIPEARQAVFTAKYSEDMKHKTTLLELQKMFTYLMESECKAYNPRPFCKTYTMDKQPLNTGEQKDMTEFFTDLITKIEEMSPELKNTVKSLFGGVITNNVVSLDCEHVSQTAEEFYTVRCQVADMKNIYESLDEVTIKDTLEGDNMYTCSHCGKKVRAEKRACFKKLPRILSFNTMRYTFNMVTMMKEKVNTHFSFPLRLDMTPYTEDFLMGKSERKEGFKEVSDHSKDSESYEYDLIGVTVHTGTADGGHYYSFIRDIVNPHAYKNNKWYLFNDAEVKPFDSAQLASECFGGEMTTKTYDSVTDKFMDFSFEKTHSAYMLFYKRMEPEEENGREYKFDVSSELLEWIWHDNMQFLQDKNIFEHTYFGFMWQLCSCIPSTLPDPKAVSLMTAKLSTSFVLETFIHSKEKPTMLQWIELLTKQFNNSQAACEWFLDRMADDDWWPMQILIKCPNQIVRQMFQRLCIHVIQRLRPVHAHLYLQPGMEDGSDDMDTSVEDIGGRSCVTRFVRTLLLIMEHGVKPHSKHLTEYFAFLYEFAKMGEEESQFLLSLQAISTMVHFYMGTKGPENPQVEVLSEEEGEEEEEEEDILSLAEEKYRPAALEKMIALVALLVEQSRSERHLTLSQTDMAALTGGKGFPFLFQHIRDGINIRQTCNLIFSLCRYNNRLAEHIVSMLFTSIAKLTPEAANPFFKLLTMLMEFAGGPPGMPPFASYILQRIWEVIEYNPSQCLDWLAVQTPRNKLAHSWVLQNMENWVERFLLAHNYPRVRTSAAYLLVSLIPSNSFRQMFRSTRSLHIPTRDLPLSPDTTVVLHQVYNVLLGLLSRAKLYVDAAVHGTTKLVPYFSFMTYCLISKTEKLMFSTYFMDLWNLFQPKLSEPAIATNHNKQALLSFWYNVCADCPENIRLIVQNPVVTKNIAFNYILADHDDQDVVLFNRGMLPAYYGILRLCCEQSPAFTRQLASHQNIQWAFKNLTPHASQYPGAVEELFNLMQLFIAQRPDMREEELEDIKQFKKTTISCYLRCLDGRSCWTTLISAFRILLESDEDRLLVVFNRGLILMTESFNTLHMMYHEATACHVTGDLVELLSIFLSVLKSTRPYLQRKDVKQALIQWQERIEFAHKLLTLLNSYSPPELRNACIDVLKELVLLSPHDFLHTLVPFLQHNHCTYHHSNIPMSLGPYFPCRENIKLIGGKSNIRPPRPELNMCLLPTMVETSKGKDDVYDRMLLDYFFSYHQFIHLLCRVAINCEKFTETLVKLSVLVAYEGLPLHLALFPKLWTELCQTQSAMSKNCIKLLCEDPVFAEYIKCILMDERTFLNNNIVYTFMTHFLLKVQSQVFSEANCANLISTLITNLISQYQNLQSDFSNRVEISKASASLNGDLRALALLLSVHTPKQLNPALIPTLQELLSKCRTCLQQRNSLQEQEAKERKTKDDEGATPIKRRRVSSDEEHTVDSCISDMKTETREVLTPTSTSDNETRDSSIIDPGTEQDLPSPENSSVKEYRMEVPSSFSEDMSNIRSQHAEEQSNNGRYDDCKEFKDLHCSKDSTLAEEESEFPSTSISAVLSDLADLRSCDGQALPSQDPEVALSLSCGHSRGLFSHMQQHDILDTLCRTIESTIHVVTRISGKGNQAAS

Cl.O=C(CCl)NCc1ccnc(Oc2ccccc2F)c1
inactive: [1] -0.267 | [2] 0.0203 | [3] -0.00457 | [4] 0.295 | [5] -0.0201
